Activity calls are given as the source filed them. How the source made its calls: active means hit-call score of the fitted dose curve at least 0.9, where 1 is the maximum; inactive means score below 0.9.

We go through three molecules from PubChem BioAssay (EPA / NIEHS).

Read-out in experiment [1]: C-C motif chemokine 2 (Homo sapiens) (UniProt P13500)
Briefly: BSK_KF3CT_MCP1: BioMAP Diversity Plus: KF3CT Assay for Monocyte Chemoattractant Protein 1 (MCP1/CCL2) Biomarker Activity (AID 2283073). The following applies: primary human keratinocytes with fibroblasts; actives raise or lower the signal. In outline: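 Human keratinocyte–foreskin fibroblast co-culture; MCP-1 measured by ELISA 24 h after dosing. Bidirectional fit vs DMSO; cytotoxicity tracked by SRB total protein in parallel cultures.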

Read-out in experiment [2]: Matrix Metallopeptidase 9 (MMP9), MMP9 (gene 4318)
The experiment in a line: BSK_KF3CT_MMP9: BioMAP Diversity Plus: KF3CT Assay for Matrix Metallopeptidase 9 (MMP9) Biomarker Activity (AID 2283074).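 On AC50: MMP9 protein level quantified by ELISA in the co-culture.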 The following applies: primary human keratinocytes with fibroblasts; actives raise or lower the signal. In outline: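 Human keratinocyte/foreskin fibroblast co-culture; compound added; 24 h; MMP-9 by ELISA; bidirectional fit vs DMSO baseline.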

Read-out in experiment [3]: urokinase plasminogen activator (uPA), PLAU (gene 5328)
The experiment in a line: BSK_KF3CT_uPA: BioMAP Diversity Plus: KF3CT Assay for urokinase plasminogen activator (uPA) Biomarker Activity (AID 2283075). The following applies: primary human keratinocytes with fibroblasts; actives raise or lower the signal. In outline: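 ELISA readout of uPA, analyzed for signal gain or loss relative to DMSO, from a human primary keratinocyte–foreskin fibroblast co-culture measured 24 h after chemical treatment.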

Read-out in experiment [4]: CD40, CD40 (gene 958)
Briefly: BSK_LPS_CD40: BioMAP Diversity Plus: LPS Assay for CD40 Biomarker Activity (AID 2283076). The following applies: primary human HUVEC with PBMC; actives raise or lower the signal. In outline: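 HUVEC plus PBMC co-culture stimulated with LPS; CD40 quantified by ELISA 24 h after compound dosing. Fitting was bidirectional relative to DMSO. SRB staining of parallel cultures flagged overt cytotoxicity.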

Read-out in experiment [5]: Interleukin-8 (IL8), CXCL8 (gene 3576)
The experiment in a line: BSK_LPS_IL8: BioMAP Diversity Plus: LPS Assay for Interleukin-8 (IL8) Biomarker Activity (AID 2283078). The following applies: primary human HUVEC with PBMC; actives raise or lower the signal. Summed up: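 Human umbilical vein endothelial cells co-cultured with PBMC, LPS-stimulated, exposed to compound for 24 h. IL-8 quantified by ELISA; fitted in both directions against DMSO, with SRB total-protein staining of parallel cultures for cytotoxicity.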

Experiment [6] is described as follows: BSK_LPS_SRB: Viability Assessment in the BioMAP Diversity Plus: LPS Assay (AID 2283079).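 Further: total protein by sulforhodamine B absorbance as a cytotoxicity measure; measured one day after compound addition; fitted in both directions against DMSO so loss or gain of signal counts.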 The following applies: primary human HUVEC with PBMC. In outline:
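Co-culture of human umbilical vein endothelial cells and PBMC, read 24 h after dosing. Total protein by 0.1% SRB staining after 10% TCA fixation, absorbance at 560 nm; bidirectional fit against DMSO.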

Read-out in experiment [7]: Interleukin-1 alpha (IL1a), IL1A (gene 3552)
The experiment in a line: BSK_LPS_IL1a: BioMAP Diversity Plus: LPS Assay for Interleukin-1 alpha (IL1a) Biomarker Activity (AID 2283080). The following applies: primary human HUVEC with PBMC; actives raise or lower the signal. Summed up:
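Human umbilical vein endothelial cells co-cultured with PBMC and stimulated with LPS; IL-1a measured by ELISA 24 h after dosing. Bidirectional fitting against DMSO; cytotoxicity checked by SRB staining in parallel cultures.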

Read-out in experiment [8]: Monocyte Chemoattractant Protein-1 (MCP1), CCL2 (gene 6347)
Briefly: BSK_LPS_MCP1: BioMAP Diversity Plus: LPS Assay for Monocyte Chemoattractant Protein-1 (MCP1) Biomarker Activity (AID 2283081).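 On AC50: secreted MCP-1 protein quantified by ELISA in culture supernatant.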 The following applies: primary human HUVEC with PBMC; actives raise or lower the signal. Summed up: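 Human umbilical vein endothelial cells co-cultured with PBMC, LPS-stimulated; secreted MCP-1 measured by ELISA 24 h after compound addition. Bidirectional curve fitting against DMSO baseline; SRB total-protein staining in parallel cultures for cytotoxicity.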

The nature of experiment [9]: BSK_LPS_PGE2: BioMAP Diversity Plus: LPS Assay for Prostaglandin E2 (PGE2) Biomarker Activity (AID 2283082). The following applies: primary human HUVEC with PBMC; actives raise or lower the signal. Summed up: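 Endpoint derived from bidirectional curve fitting versus DMSO of ELISA-measured PGE2 in LPS-stimulated human primary vascular co-culture (HUVEC with PBMC) harvested at 24 h.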

Read-out in experiment [10]: Macrophage colony-stimulating factor (MCSF), CSF1 (gene 1435)
The experiment in a line: BSK_LPS_MCSF: BioMAP Diversity Plus: LPS Assay for Macrophage colony-stimulating factor (MCSF) Biomarker Activity (AID 2283083). The following applies: primary human HUVEC with PBMC; actives raise or lower the signal. In outline: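 HUVEC–PBMC co-culture, M-CSF measured by ELISA 24 h after chemical dosing. Fitted in both directions relative to DMSO as negative control; overt cytotoxicity assessed by SRB total-protein staining in parallel cultures.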

Read-out in experiment [11]: Tissue Factor, F3 (gene 2152)
The experiment in a line: BSK_LPS_TissueFactor: BioMAP Diversity Plus: LPS Assay for Tissue Factor Biomarker Activity (AID 2283084). As to conditions: primary human HUVEC with PBMC; actives raise or lower the signal. Summed up: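 Human umbilical vein endothelial cells co-cultured with PBMC were dosed with compound. Cell-surface CD142 was measured by ELISA 24 h later. Activity was fitted bidirectionally against DMSO, with SRB total-protein staining in parallel cultures for cytotoxicity.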

Read-out in experiment [12]: Tumor necrosis factor (Homo sapiens) (UniProt P01375)
The experiment in a line: BSK_LPS_TNFa: BioMAP Diversity Plus: LPS Assay for Tumour Necrosis Factor alpha (TNFa) Biomarker Activity (AID 2283085). The following applies: primary human HUVEC with PBMC; actives raise or lower the signal. Summed up:
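Primary human vascular co-culture of HUVEC and PBMC; TNFa ELISA 24 h after treatment, analysed as increase or decrease relative to DMSO control.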

Read-out in experiment [13]: Vascular cell adhesion molecule 1 (VCAM1), VCAM1 (gene 7412)
Briefly: BSK_LPS_VCAM1: BioMAP Diversity Plus: LPS Assay for Vascular cell adhesion molecule 1 (VCAM1) Biomarker Activity (AID 2283086). The following applies: primary human HUVEC with PBMC; actives raise or lower the signal. Summed up: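 Primary human vascular co-culture (umbilical vein endothelium plus PBMC) stimulated with LPS received chemical; 24 h later VCAM-1 was read by ELISA. Overt cytotoxicity was assessed by sulforhodamine B staining of parallel cultures at the same time point.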

Read-out in the next experiment: CD38, CD38 (gene 952)
Briefly: BSK_SAg_CD38: BioMAP Diversity Plus: SAg Assay for CD38 Biomarker Activity (AID 2283087). The following applies: primary human HUVEC with PBMC; actives raise or lower the signal. Summed up:
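Fluorescence ELISA of cell-surface CD38 served as the read-out, with either increase or decrease fitted against DMSO controls. Cells were a human umbilical vein endothelium plus PBMC co-culture under SEB/TSST-1 stimulation, measured 24 h after dosing.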

Read-out in the next experiment: CD69, CD69 (gene 969)
The experiment in a line: BSK_SAg_CD69: BioMAP Diversity Plus: SAg Assay for CD69 Biomarker Activity (AID 2283089).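 On AC50: cell surface CD69 protein quantified by ELISA with fluorescence detection.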 The following applies: primary human HUVEC with PBMC; actives raise or lower the signal. Summed up:
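Endothelial/PBMC co-culture; chemical added; 24 h incubation; CD69 ELISA with fluorescence detection; bidirectional fit vs DMSO.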

Read-out in experiment [14]: Monocyte Chemoattractant Protein-1 (MCP1), CCL2 (gene 6347)
Briefly: BSK_SAg_MCP1: BioMAP Diversity Plus: SAg Assay for Monocyte Chemoattractant Protein-1 (MCP1) Biomarker Activity (AID 2283090). As to conditions: primary human HUVEC with PBMC; actives raise or lower the signal. Summed up:
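MCP-1 levels in the endothelial–PBMC SAg co-culture were quantified by ELISA at 24 h post-dosing; both increases and decreases versus DMSO scored. Cytotoxicity monitored by SRB total protein in parallel cultures.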

Read-out in experiment [15]: E-selectin (Homo sapiens) (UniProt P16581)
Briefly: BSK_SAg_Eselectin: BioMAP Diversity Plus: SAg Assay for Eselectin Biomarker Activity (AID 2283091). As to conditions: primary human HUVEC with PBMC; actives raise or lower the signal. In outline:
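Human umbilical vein endothelial cells co-cultured with peripheral blood mononuclear cells, SAg system. E-selectin is measured by ELISA 24 h after dosing and fitted bidirectionally against DMSO. Cytotoxicity is checked by SRB staining of parallel cultures.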

Read-out in experiment [16]: Monokine induced gamma interferon (MIG), CXCL9 (gene 4283)
The experiment in a line: BSK_SAg_MIG: BioMAP Diversity Plus: SAg Assay for Monokine induced gamma interferon (MIG) Biomarker Activity (AID 2283092). The following applies: primary human HUVEC with PBMC; actives raise or lower the signal. Summed up: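 Measures CXCL9 protein by ELISA in a human vascular primary-cell co-culture (umbilical vein endothelium with PBMC) 24 h after chemical addition. Activity is scored up or down from the DMSO control.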

Read-out in experiment [17]: E-selectin (Homo sapiens) (UniProt P16581)
The experiment in a line: BSK_LPS_Eselectin: BioMAP Diversity Plus: LPS Assay for Eselectin Biomarker Activity (AID 2283077). As to conditions: primary human HUVEC with PBMC; actives raise or lower the signal. Summed up:
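Human umbilical vein endothelial cells co-cultured with PBMC under LPS stimulation; cell-surface E-selectin measured by ELISA 24 h after dosing. Change in either direction versus DMSO, with SRB total-protein staining in parallel cultures for cytotoxicity.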

Read-out in experiment [18]: CD40, CD40 (gene 958)
The experiment in a line: BSK_SAg_CD40: BioMAP Diversity Plus: SAg Assay for CD40 Biomarker Activity (AID 2283088). As to conditions: primary human HUVEC with PBMC; actives raise or lower the signal. Summed up: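 HUVEC plus PBMC co-culture, superantigen-activated, with CD40 read by ELISA 24 h after dosing. Curves fitted in both directions against DMSO. Overt cytotoxicity checked by parallel SRB total-protein staining.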

Sequence of E-selectin (Homo sapiens) (P16581 whole entry, looked up): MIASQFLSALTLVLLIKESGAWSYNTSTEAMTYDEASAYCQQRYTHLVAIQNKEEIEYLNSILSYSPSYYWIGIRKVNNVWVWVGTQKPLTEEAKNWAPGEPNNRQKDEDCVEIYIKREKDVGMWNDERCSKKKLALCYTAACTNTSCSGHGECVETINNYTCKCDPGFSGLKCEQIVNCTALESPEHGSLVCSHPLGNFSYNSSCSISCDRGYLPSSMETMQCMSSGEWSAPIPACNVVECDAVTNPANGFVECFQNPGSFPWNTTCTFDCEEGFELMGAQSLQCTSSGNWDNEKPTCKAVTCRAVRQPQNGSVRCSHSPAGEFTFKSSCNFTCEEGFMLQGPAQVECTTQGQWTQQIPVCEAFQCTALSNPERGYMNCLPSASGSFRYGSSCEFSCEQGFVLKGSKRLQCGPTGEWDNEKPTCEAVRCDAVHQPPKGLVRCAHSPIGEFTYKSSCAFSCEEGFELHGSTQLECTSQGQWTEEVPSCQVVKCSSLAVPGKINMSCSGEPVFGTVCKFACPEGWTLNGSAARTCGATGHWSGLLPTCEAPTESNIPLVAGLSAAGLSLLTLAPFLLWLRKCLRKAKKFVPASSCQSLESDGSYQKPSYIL
Sequence of Tumor necrosis factor (Homo sapiens) (P01375 whole entry, looked up): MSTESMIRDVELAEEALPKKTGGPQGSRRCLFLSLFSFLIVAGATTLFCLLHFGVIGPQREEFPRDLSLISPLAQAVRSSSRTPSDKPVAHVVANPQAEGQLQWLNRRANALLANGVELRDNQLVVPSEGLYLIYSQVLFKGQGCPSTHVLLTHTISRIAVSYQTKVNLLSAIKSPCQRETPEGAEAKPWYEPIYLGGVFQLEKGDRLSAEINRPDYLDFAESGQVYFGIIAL

In the case of `CC(C)(c1ccccc1)c1ccc(O)c(C(C)(C)c2ccccc2)c1`, the AC50 (in general, the concentration giving half of the maximal activity seen) in [1] was 4.19 µM (active); in experiment [2] it was 2.41 µM (active); in [3], 2.85 µM (active); with CD40, CD40 (gene 958) [4], 12.3 µM (active); in [5] it was 12 µM (active); in experiment [6], 12.7 µM (active). For the same molecule, the AC50 in experiment [7] was 11.1 µM (active); in experiment [8] it was 10.1 µM (active); in experiment [10], 9.66 µM (active); in experiment [11] it was 12.6 µM (active); in experiment [12] it was 12.3 µM (active); in experiment [13], 12.9 µM (active). Further, the AC50 was 10.5 µM (active) in the experiment with CD38, CD38 (gene 952); 11.9 µM (active) with CD69, CD69 (gene 969); 9.77 µM (active) in experiment [14]; 11.9 µM (active) in [15]; 11.4 µM (active) in experiment [16]. The result in [9] was inactive.
`NC(=S)Nc1ccccc1`: the outcome was “inactive” in experiment [1]; “inactive” in experiment [2]; “inactive” in experiment [3]; “inactive” with CD40, CD40 (gene 958) [4]; “inactive” in [17]; “inactive” in experiment [5]. For the same molecule, the result in experiment [6], in experiment [7], in experiment [8], in experiment [9], in [10] and in experiment [11] was inactive. For the same molecule, the outcome in [12] is “inactive”; in experiment [13], “inactive”; with CD38, CD38 (gene 952) it was “inactive”; with CD40, CD40 (gene 958) [18] it was “inactive”; with CD69, CD69 (gene 969), “inactive”; in experiment [14], “inactive”. In addition, the result in [16] was inactive.
As for `C=C(C)C(=O)[O][Sn]([CH2]CCC)([CH2]CCC)[CH2]CCC`, the AC50 in [2] was 0.148 µM (active); in experiment [3] it was 0.148 µM (active); with CD40, CD40 (gene 958) [4], 0.148 µM (active); in experiment [17] it was 0.148 µM (active); in experiment [5] it was 0.38 µM (active); in experiment [6], 0.148 µM (active). For the same molecule, the half-maximal activity concentration (AC50) was 0.148 µM (active) in [7]; 0.331 µM (active) in experiment [8]; 0.148 µM (active) in experiment [10]; 0.148 µM (active) in [11]; 0.34 µM (active) in experiment [12]; 0.148 µM (active) in experiment [13]. The half-maximal activity concentration (AC50) in the experiment with CD38, CD38 (gene 952) is 0.248 µM (active); with CD40, CD40 (gene 958) [18], 0.148 µM (active); in the experiment with CD69, CD69 (gene 969) it was 0.148 µM (active); in experiment [14], 0.352 µM (active); in [16], 0.148 µM (active). Besides, in [9], the outcome was inactive.
